Data published in PubChem BioAssay AID1159580 (chemical genetic matrix, 2015).
Among all 5,500 compounds or so, about 2,000 (36%) were called active. Roughly 18% stayed inconclusive and do not appear here. No stated cut-off is given here; in the data, active means normalized growth mostly below about 0.91 (no sharp cut-off); inconclusive means no clear call, values can overlap the other calls; inactive means mostly above about 0.92. Some of the results follow.

Test: chemical genetic growth profiling, strain panel (AID 1159580);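 further: tested at 20 µM; growth read once vehicle control cultures reached saturation at 30 °C; 1 = growth at the plate median or of vehicle wells; lower values mean less growth of the strain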
Details: S. cerevisiae deletion strains, growth OD
[1] = locus YPL055C, strain LGE1, active compounds read low
[2] = locus YPL241C, strain CIN2, active compounds read low

Measured: normalized growth

CC(C)NC(C)Cc1ccc(I)cc1 (stereo not given)
inactive: locus YAL013W, strain DEP1, active compounds read low 0.999 | locus YAL040C, strain CLN3, active compounds read low 1.01 | locus YCL061C, strain MRC1 (second series), active compounds read low 1.01 | locus YDR150W, strain NUM1, active compounds read low 1.01 | locus YDR363W, strain ESC2, active compounds read low 0.995 | locus YER002W, strain NOP16, active compounds read low 1 | locus YNL175C, strain NOP13, active compounds read low 1.01 | locus YNL197C, strain WHI3, active compounds read low 1.01 | locus YNL224C, strain SQS1, active compounds read low 1 | locus YNL322C, strain KRE1, active compounds read low 1 | locus YOR083W, strain WHI5 (second series), active compounds read low 0.998 | [1] 0.991 | [2] 1.02

COC(=O)CC1C(C)(C)C(=O)C2CC3(O)C4=CC(=O)OC(c5ccoc5)C4(C)CCC3C1(C)C2=O (stereo not given)
inactive: locus YBR021W, strain FUR4, active compounds read low 1 | locus YBR229C, strain ROT2, active compounds read low 1 | locus YCL029C, strain bik1, active compounds read low 0.983 | locus YDL035C, strain GPR1, active compounds read low 1.01 | locus YDL074C, strain BRE1, active compounds read low 1 | locus YDL101C, strain DUN1, active compounds read low 1 | locus YDL185W, strain tfp1, active compounds read low 0.981 | locus YDL192W, strain arf1, active compounds read low 0.99 | locus YDR101C, strain arx1, active compounds read low 0.997 | locus YDR162C, strain NBP2, active compounds read low 1.02 | locus YDR318W, strain mcm21, active compounds read low 0.977 | locus YDR388W, active compounds read low 0.982 | locus YDR502C, strain sam2, active compounds read low 0.992 | locus YER110C, active compounds read low 0.983 | locus YER155C, strain BEM2, active compounds read low 1 | locus YER167W, strain BCK2, active compounds read low 1.01 | locus YGL078C, strain dbp3, active compounds read low 0.982 | locus YGL086W, strain mad1, active compounds read low 0.993 | locus YGL248W, strain PDE1, active compounds read low 1 | locus YGR135W, strain pre9, active compounds read low 0.985 | locus YGR252W, strain gcn5, active compounds read low 0.906 | locus YHR030C, strain SLT2, active compounds read low 1.01 | locus YHR079C, strain IRE1 (second series), active compounds read low 0.977 | locus YHR094C, strain hxt1, active compounds read low 0.985 | locus YHR129C, strain ARP1, active compounds read low 1 | locus YHR200W, strain rpn10, active compounds read low 0.986 | locus YIL066C, strain RNR3, active compounds read low 1.01 | locus YIL073C, strain SPO22, active compounds read low 1.03 | locus YIL125W, strain kgd1, active compounds read low 0.984 | locus YIR030C, strain dcg1, active compounds read low 0.989 | locus YJL095W, strain BCK1, active compounds read low 1.02 | locus YJL134W, strain LCB3, active compounds read low 1 | locus YJL168C, strain set2, active compounds read low 0.982 | locus YJL187C, strain SWE1 (second series), active compounds read low 1 | locus YJR043C, strain POL32, active compounds read low 0.997 | locus YKL009W, strain mrt4, active compounds read low 0.989 | locus YKL068W, active compounds read low 0.993 | locus YKL085W, strain MDH1 (second series), active compounds read low 0.991 | locus YKL085W, strain MDH1, active compounds read low 0.991 | locus YKR001C, strain vps1, active compounds read low 0.97 | locus YLR039C, strain RIC1, active compounds read low 1.05 | locus YLR058C, strain SHM2, active compounds read low 1 | locus YLR102C, strain apc9, active compounds read low 0.988 | locus YLR262C, strain YPT6, active compounds read low 1.13 | locus YLR268W, strain sec22, active compounds read low 0.977 | locus YLR342W, strain FKS1 (second series), active compounds read low 0.992 | locus YLR371W, strain rom2, active compounds read low 0.986 | locus YLR418C, strain cdc73, active compounds read low 0.966 | locus YML016C, strain PPZ1, active compounds read low 1 | locus YML032C, strain rad52, active compounds read low 0.982 | locus YML124C, strain tub3, active compounds read low 0.988 | locus YMR078C, strain ctf18, active compounds read low 0.991 | locus YMR223W, strain ubp8, active compounds read low 0.992 | locus YMR307W, strain GAS1, active compounds read low 0.985 | locus YNL067W, strain RPL9B, active compounds read low 1.01 | locus YNL128W, strain TEP1, active compounds read low 1.01 | locus YNL233W, strain BNI4, active compounds read low 1.01 | locus YNL250W, strain rad50, active compounds read low 0.986 | locus YNL271C, strain bni1, active compounds read low 0.979 | locus YNL298W, strain CLA4, active compounds read low 0.982 | locus YNL307C, strain MCK1, active compounds read low 0.986 | locus YNR052C, strain pop2, active compounds read low 0.978 | locus YOL012C, strain htz1 1.11 | locus YOL147C, strain pex11, active compounds read low 0.983 | locus YOR061W, strain CKA2, active compounds read low 1.01 | locus YOR069W, strain VPS5, active compounds read low 1 | locus YOR136W, strain idh2, active compounds read low 0.978 | locus YOR144C, strain elg1, active compounds read low 0.985 | locus YOR184W, strain ser1, active compounds read low 0.992 | locus YOR316C, strain cot1, active compounds read low 0.991 | [1] 0.994 | [2] 1 | locus YPR119W, strain clb2, active compounds read low 0.999 | locus YPR141C, strain kar3, active compounds read low 0.99 | locus YPR163C, strain tif3, active compounds read low 0.982 | locus YPR167C, strain met16, active compounds read low 0.985 | strain wtn01, active compounds read low 0.99
